Results with a measured potency or affinity are listed apart. Activity calls are given as the source filed them.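 The calls were made as follows: active = compounds lowering fluorescence whose fitted half-maximal dose is at most twice the top valid dose; inconclusive = flat fit between -70% and -30%, or poor curve fit; inactive = the rest.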

For this assay, the target named is Caspase-8 (Homo sapiens) (UniProt Q14790). Put plainly: inhibitors of purified CASP8 protease – biochemical, Z-IETD-R110 fluorescence, cherry-picked samples, selectivity assay for caspase-6 inhibitor project, dose response (AID 743294). To be noted: purified caspase-8, Z-IETD-R110 cleavage fluorescence; series mostly up to 35 µM.
Caspase-8 (Homo sapiens), sequence (Q14790 whole entry, looked up): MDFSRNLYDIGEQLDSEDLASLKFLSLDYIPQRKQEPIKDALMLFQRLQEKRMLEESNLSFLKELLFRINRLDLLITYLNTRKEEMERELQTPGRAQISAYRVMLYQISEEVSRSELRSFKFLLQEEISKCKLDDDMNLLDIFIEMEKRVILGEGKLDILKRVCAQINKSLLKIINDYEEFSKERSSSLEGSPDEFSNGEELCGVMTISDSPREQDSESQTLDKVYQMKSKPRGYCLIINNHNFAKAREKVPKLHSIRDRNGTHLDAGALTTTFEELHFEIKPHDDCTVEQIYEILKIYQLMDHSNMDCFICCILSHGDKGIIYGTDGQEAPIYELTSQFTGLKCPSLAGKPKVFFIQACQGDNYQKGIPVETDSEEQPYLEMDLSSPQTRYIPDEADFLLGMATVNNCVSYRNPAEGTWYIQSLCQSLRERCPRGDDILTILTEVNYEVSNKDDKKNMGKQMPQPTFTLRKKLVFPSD
`COc1cc(NC(C)CCCNC(C)C)c2ncccc2c1OC` (centres undefined): the call was inactive.
Next, `CC(CNc1ccccc1O)C(=O)O` (centres undefined): “inactive”; `O=C(CCO)c1ccc(O)cc1`: “inactive”; `O=C(Nc1ccc2nc3n(c(=O)c2c1)CCCCC3)c1c(F)ccc([N+](=O)[O-])c1F`: “inactive”.
For `O=C(Nc1ccc(S(=O)(=O)Nc2cnc3ccccc3n2)cc1)c1ccc(Cl)c([N+](=O)[O-])c1` the value was “inactive”.
For `Cc1ccc(S(=O)c2ccc([N+](=O)[O-])c3nonc23)cc1` (centres undefined) the value was “inactive”.
As to `Cn1cnnc1SCC(=O)Nc1ncc([N+](=O)[O-])s1`, the compound was classed as inactive.
For `Nc1c(O)cccc1C(=O)O` the value was “inactive”; for `O=[N+]([O-])c1c(Nc2ccccn2)cc(Cl)c2nonc12`, “inactive”; for `Oc1cc2c(cc1O)[C@H]1c3ccc(O)c(O)c3OC[C@@]1(O)C2`, “inactive”.
Next, `O=c1cc2c(=O)oc3cc(O)c(O)oc3c2c(O)c1O`: “inactive”.
Take `CCOC(=O)c1sc2nc(OCCN3CCOCC3)cc(C)c2c1N`: the outcome was inactive.
Next, `COCCn1c2nc(=O)n(-c3ccccc3)c(=O)c-2nc2ccccc21`: “inactive”; `O=C(O)CCc1ccc(-c2ccc(Br)cc2)n1CC(=O)O`: “inactive”.
For the compound `CCOC(=O)[C@H](Cc1c[nH]c2ccccc12)NC(=O)CN=[N+]=[N-]`, the compound was called inactive.
Turning to `CCCSC1=N/C(=C\c2ccc([N+](=O)[O-])o2)C(=O)S1`, the compound was called inactive.
For `CCCCNC(=O)c1nc(C2CCNCC2)oc1-c1cccc(C(F)(F)F)c1` the value was “inactive”.
Take `Cc1[nH]nc(S(=O)CC(=O)O)c1[N+](=O)[O-]` (centres undefined): the outcome was inactive.
For `Cc1oc2c(cc(NS(=O)(=O)c3ccc(C(C)C)cc3)c3ccccc32)c1C(=O)O` the value was “inactive”.
Next, `O=C(O)/C(=C\c1ccc(Cl)c([N+](=O)[O-])c1)c1ccc(S(=O)(=O)N2CCCC2)s1`: “inactive”; `CCN(CC)CCCC(C)n1c2nc(=O)[nH]c(=O)c-2nc2cc(Cl)ccc21` (centres undefined): “inactive”.
Next, `O=P(c1ccccc1)(c1ccccc1)c1cc(S(=O)(=O)O)ccc1O`: “inactive”.
Take `Nc1ccc(Nc2ccccc2)c(S(=O)(=O)O)c1`: the call was inactive.
Next, `O=C(O)CC(CCc1ccccc1)OC1OC(CO)C(O)C(O)C1O` (centres undefined): “inactive”.
In the case of `O=C(C[C@@H]1C[C@H]2c3cc(NC(=O)NC4CCCCC4)ccc3O[C@H]2[C@H](CO)O1)NCc1ccccn1`, the outcome was inactive.
For `CO[C@H]1CN(C)C(=O)c2cc(NC(C)=O)ccc2OC[C@@H](C)N(C(=O)CC2CC2)C[C@H]1C`, the compound was classed as inactive.
For `C/C(CC(=O)N1CCCC1)=N\NC(=O)c1cc2ccccc2cc1O` the value was “inactive”.
On to `O=C(O)Cc1ccc(-n2cccc2)cc1`, for which the compound was classed as inactive.
Next, `COc1ccc(C(=O)OCC(=O)Nc2ncc([N+](=O)[O-])s2)cc1OC`: “inactive”; `Cc1cc(C=O)c(C)n1-c1ccc(Cl)c(C(=O)O)c1`: “inactive”.
For `COc1ccc([N+](=O)[O-])cc1NC(=O)CCS(=O)(=O)c1ccc(Br)cc1` the value was “inactive”; for `Cc1cc(C=O)c(C)n1-c1cc(C(=O)O)cc(C(=O)O)c1`, “inactive”; for `Cc1ccc(S(=O)(=O)Nc2csc(C)c2C(=O)O)cc1`, “inactive”.
Next, `CNS(=O)(=O)c1cccc(C(=O)OCC(=O)N2c3ccccc3NC(=O)C2(C)C)c1`: “inactive”.
As to `[O-][n+]1onc2c1CCc1c-2nn(-c2ccccc2Cl)[n+]1[O-]`, the compound was classed as inactive.
Next, `Nc1cc(S(=O)(=O)O)cc([N+](=O)[O-])c1O`: “inactive”.
For `COc1cc(NCCCCC(C)N)c2nccc(C)c2c1` (centres undefined) the value was “inactive”; for `O=c1c(CO)cc(CO)cc(CO)c1O`, “inactive”; for `COc1ccc(NS(=O)(=O)c2ccc3c(c2)[C@H]2C=CC[C@H]2[C@@H](c2ccc(C(=O)O)cc2)N3)cc1`, “inactive”.

The values are drawn from PubChem BioAssay AID743294 (Broad Institute, 2014).
